Activity calls are given as the source filed them.
Legend:
[1] = tested on: PRMT1 (protein arginine N-methyltransferase 1); test: PRMT1 binders on small-molecule microarrays, primary screen, biochemical, small-molecule microarray, 635 nm fluorescence (AID 1088); conditions: small-molecule microarray binding, higher = more signal;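 also: binding of Prmt1 protein to compounds spotted on small-molecule microarray slides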
[2] = yeast growth modulation, basal conditions, primary screen, YJM789 clinical isolate, OD600, 24 h (AID 1089);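 also: growth of clinical yeast isolate S. cerevisiae YJM 789 seeded 1000 cells per well; test concentration not given here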; conditions: S. cerevisiae YJM789 growth, higher = more signal, called active from +8 up or from −8 down
[3] = fission yeast growth modulation, primary screen, strain 972, OD600, 24 h, no modulator (AID 1090);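 also: basal condition with compound alone and no growth modifier present; test concentration not given here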; conditions: S. pombe 972 growth, higher = more signal, called active from +8 up or from −8 down
[4] = S. cerevisiae growth modulation with rapamycin, primary screen, strain BY4716, OD600, 96 h (AID 1091); conditions: higher = more signal, called active from +8 up or from −8 down; also: test concentration not given here
[5] = molecular target: Torsin-1A-interacting protein 2 (Homo sapiens) (UniProt Q8NFQ8); test: LULL1 binders on small-molecule microarray, primary screen, cell lysate, human LULL1 lysate, 635/667 nm fluorescence (AID 1092); conditions: hLULL1 lysate binding, 635 nm fluorescence, higher = more signal;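 also: probe is lysate of COS7 cells overexpressing human LULL1; score merges per-feature 667 nm fluorescence with signal-to-noise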
[6] = E. coli growth modulation, two-sided OD650, primary screen, E. coli filamentation project, strain DRC41, 24 h (AID 1093); conditions: OD650, 24 h, higher = more signal, called active from +8 up or from −8 down;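 also: MC1000 strain lacking acrAB efflux and sulA so SOS filamentation is blocked; test concentration not given here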
[7] = small-molecule microarray binders of probe aLefty2, primary screen, biochemical, biotinylated probe, 635/667 nm fluorescence (AID 1094); conditions: higher = more signal;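 also: score merges spot fluorescence near 667 nm with spot signal-to-noise ratio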
[8] = tested on: Noggin (protein binding on small-molecule microarray); test: Noggin binders on small-molecule microarray, primary screen, biochemical, 635/667 nm fluorescence (AID 1095); conditions: 635 nm fluorescence, higher = more signal;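 also: score merges 667 nm feature fluorescence with signal to noise over triplicate slides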
[9] = molecular target: Neurogenic locus notch homolog protein 3 (Homo sapiens) (UniProt Q9UM47); test: NOTCH3 binders on small-molecule microarray, primary screen, biochemical, 635/667 nm fluorescence (AID 1096); conditions: NOTCH3 binding, 635 nm fluorescence, higher = more signal
[10] = small-molecule microarray binders of probe aEGFR, primary screen, biochemical, biotinylated probe, 635/667 nm fluorescence (AID 1097); conditions: higher = more signal;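 also: probe is a biotinylated anti-EGFR antibody binding compounds printed on slides; score combines fluorescence near 667 nm and signal to noise of each spot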
[11] = tested on: Plasmodium falciparum Sir2 (PF13_0152, Sir2A); test: pfSir2 binders on small-molecule microarrays, primary screen, biochemical, small-molecule microarray, 635 nm fluorescence (AID 1098); conditions: small-molecule microarray binding, fluorescence 635 nm; higher = more signal;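 also: score merges spot fluorescence intensity with its signal-to-noise ratio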
[12] = small-molecule microarray binders of probe aDKK1, primary screen, biochemical, biotinylated probe, 635/667 nm fluorescence (AID 1099); conditions: higher = more signal;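 also: score merges 667nm spot fluorescence with signal to noise across triplicate slides; reference of the scale not given here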
[13] = small-molecule microarray binders of probe aCHRDL2, primary screen, biochemical, biotinylated probe, 635/667 nm fluorescence (AID 1100); conditions: higher = more signal
[14] = splicing luciferase reporter signal modulators, primary screen, spliceosome inhibition project, cell-based, HEK293, splice +/- reporter (AID 1101); conditions: luminescence, 24 h, higher = more signal, called active from +8 up or from −8 down;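 also: HEK293 cells carrying a splicing-competent luciferase reporter gene; test concentration not given here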
[15] = molecular target: Fibroblast growth factor 10 (Homo sapiens) (UniProt O15520); test: FGF10 binders on small-molecule microarrays, primary screen, biochemical, small-molecule microarray, 635 nm fluorescence (AID 1102); conditions: FGF10 binding, fluorescence 635 nm, higher = more signal
[16] = tested on: glycogen synthase kinase-3 (GSK3A per assay name; protocol says GSK3B); test: GSK3 binders on small-molecule microarrays, primary screen, biochemical, small-molecule microarray, 635 nm fluorescence, GSK3A (AID 1103); conditions: small-molecule microarray binding, fluorescence 635 nm; higher = more signal; also: the record names both GSK3A and GSK3B
[17] = molecular target: Epidermal growth factor receptor (Homo sapiens) (UniProt P00533); test: EGFR binders on small-molecule microarrays, primary screen, biochemical, small-molecule microarray, 635 nm fluorescence (AID 1104); conditions: EGFR binding, higher = more signal;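 also: score merges 667 nm emission intensity with spot signal to noise over triplicate slides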
[18] = molecular target: Follistatin-related protein 3 (Homo sapiens) (UniProt O95633); test: FSTL3 binders on small-molecule microarrays, primary screen, biochemical, small-molecule microarray, 635 nm fluorescence (AID 1105); conditions: FSTL3 binding, higher = more signal;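 also: score merges emission near 667 nm and signal to noise per printed spot across three slides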
[19] = molecular target: Dickkopf-related protein 1 (Homo sapiens) (UniProt O94907); test: DKK1 binders on small-molecule microarrays, primary screen, biochemical, small-molecule microarray, 635 nm fluorescence scan (AID 1106); conditions: DKK1 binding, higher = more signal;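 also: score merges emission near 667 nm with signal to noise over three replicate slides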
[20] = tested on: Inhibin beta A chain (activin A); test: INHBA (activin A) binders on microarrays, primary screen, biochemical, small-molecule microarray, 635 nm fluorescence scan (AID 1107); conditions: small-molecule microarray binding, higher = more signal;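 also: mouse activin A protein probed at 4.33 µg/mL on printed slides; score merges bound-protein fluorescence near 667 nm with spot signal-to-noise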

Chain of Dickkopf-related protein 1 (Homo sapiens) (O94907 whole entry, looked up): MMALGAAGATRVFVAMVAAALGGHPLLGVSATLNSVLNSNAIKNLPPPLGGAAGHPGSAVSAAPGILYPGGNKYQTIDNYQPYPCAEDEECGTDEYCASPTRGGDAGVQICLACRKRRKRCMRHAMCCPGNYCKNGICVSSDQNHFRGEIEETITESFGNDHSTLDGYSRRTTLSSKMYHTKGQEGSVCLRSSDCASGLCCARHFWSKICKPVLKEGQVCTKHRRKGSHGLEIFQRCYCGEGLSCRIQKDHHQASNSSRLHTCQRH
Chain of Neurogenic locus notch homolog protein 3 (Homo sapiens) (Q9UM47 whole entry, looked up): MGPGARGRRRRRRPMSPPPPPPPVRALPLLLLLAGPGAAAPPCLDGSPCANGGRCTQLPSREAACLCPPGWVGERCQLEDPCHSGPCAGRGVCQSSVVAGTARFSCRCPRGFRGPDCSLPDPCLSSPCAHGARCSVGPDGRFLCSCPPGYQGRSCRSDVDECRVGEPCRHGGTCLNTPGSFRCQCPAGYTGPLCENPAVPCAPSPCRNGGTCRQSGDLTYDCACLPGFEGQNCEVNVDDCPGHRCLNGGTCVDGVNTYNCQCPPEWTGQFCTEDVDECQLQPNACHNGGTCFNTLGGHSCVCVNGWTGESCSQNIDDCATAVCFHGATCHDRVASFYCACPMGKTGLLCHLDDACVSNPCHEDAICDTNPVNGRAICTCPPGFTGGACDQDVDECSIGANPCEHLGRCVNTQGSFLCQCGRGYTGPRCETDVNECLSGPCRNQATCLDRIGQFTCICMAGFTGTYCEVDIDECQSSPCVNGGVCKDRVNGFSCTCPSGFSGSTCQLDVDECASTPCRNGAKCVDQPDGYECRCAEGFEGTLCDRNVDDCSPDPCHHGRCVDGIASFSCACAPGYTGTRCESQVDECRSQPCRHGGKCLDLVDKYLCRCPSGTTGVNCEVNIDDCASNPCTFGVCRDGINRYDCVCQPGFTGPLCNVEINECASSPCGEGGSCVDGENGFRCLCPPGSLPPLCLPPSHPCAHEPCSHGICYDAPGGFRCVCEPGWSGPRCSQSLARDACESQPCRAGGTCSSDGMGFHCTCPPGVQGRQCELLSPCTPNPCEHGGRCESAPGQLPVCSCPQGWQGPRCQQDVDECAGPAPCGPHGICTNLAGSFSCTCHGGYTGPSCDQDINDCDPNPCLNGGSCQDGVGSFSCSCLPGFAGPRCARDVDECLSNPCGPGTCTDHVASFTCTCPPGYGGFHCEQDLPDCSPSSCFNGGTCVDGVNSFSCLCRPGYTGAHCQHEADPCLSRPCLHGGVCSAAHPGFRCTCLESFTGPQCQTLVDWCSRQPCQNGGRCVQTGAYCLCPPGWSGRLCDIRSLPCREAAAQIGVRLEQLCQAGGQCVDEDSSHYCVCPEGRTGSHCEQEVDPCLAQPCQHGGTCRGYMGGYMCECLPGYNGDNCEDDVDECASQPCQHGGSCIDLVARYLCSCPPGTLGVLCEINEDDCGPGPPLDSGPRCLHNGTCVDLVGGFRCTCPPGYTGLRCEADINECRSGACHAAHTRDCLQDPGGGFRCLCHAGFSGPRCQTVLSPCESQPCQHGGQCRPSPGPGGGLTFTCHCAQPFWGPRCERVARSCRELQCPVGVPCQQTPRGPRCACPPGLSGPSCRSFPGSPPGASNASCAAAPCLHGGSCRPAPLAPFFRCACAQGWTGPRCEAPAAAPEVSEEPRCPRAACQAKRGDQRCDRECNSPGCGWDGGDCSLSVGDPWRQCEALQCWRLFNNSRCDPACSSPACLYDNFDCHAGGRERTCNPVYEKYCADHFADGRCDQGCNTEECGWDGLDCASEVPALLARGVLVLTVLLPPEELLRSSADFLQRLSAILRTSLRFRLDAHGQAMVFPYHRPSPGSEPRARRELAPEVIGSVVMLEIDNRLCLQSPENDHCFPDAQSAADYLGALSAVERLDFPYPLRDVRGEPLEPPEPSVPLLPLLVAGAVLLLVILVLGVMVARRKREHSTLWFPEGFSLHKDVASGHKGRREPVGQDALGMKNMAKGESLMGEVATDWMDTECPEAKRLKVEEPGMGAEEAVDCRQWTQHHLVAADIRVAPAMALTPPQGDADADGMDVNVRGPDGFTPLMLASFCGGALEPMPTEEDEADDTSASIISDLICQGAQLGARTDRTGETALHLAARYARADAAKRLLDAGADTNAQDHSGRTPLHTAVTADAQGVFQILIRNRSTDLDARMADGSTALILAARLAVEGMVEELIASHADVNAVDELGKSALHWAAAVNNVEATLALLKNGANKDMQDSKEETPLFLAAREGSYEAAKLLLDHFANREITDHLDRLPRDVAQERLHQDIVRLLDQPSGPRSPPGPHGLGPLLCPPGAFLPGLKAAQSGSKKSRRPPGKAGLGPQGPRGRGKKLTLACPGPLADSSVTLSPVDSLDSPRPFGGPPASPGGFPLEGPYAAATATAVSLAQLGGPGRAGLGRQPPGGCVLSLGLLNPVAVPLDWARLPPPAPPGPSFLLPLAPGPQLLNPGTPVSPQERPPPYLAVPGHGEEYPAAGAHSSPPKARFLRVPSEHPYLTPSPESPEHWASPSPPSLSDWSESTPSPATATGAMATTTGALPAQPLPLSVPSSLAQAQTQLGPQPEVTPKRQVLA
Chain of Epidermal growth factor receptor (Homo sapiens) (P00533 whole entry, looked up): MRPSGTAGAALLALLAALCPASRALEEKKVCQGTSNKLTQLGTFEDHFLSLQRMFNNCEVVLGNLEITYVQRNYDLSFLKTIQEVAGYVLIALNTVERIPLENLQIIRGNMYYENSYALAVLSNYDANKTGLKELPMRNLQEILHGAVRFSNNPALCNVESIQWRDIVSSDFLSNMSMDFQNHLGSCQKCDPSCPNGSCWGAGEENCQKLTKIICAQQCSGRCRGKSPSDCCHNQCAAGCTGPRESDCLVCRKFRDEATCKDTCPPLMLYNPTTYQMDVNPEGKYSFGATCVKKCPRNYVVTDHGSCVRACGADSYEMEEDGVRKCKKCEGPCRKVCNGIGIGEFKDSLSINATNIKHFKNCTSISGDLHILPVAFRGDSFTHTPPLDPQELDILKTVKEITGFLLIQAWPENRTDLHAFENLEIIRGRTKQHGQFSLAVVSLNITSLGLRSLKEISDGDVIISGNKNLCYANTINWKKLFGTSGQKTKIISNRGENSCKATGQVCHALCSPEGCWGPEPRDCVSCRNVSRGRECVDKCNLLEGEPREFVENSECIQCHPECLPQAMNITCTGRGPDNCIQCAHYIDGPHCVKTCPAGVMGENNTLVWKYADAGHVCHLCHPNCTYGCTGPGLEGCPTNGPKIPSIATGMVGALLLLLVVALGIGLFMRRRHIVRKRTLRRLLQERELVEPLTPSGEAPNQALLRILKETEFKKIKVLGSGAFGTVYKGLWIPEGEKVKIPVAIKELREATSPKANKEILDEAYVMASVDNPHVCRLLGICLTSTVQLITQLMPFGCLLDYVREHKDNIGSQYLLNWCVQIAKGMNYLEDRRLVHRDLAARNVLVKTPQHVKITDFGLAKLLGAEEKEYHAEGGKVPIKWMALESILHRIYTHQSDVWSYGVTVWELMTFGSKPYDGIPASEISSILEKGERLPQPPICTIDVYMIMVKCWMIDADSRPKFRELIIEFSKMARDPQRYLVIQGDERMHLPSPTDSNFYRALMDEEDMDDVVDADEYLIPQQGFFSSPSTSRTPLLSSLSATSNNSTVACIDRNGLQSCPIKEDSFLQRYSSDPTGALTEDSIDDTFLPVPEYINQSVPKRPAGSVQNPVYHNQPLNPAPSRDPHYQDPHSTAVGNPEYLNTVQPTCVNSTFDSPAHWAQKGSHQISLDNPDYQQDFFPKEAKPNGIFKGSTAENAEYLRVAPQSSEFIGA
Chain of Follistatin-related protein 3 (Homo sapiens) (O95633 whole entry, looked up): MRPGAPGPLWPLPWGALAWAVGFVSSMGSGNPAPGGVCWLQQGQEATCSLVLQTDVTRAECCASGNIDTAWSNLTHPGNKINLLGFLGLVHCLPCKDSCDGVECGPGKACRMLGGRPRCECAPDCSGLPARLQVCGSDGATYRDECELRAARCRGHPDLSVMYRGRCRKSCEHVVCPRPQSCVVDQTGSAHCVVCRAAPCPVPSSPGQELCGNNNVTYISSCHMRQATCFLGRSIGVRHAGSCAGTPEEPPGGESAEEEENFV
Chain of Fibroblast growth factor 10 (Homo sapiens) (O15520 whole entry, looked up): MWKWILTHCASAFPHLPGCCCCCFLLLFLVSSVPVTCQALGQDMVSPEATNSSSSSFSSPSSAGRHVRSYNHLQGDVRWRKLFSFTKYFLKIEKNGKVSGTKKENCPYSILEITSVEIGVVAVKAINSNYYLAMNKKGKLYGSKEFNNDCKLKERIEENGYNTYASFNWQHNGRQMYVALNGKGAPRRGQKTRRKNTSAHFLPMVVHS
Chain of Torsin-1A-interacting protein 2 (Homo sapiens) (Q8NFQ8 whole entry, looked up): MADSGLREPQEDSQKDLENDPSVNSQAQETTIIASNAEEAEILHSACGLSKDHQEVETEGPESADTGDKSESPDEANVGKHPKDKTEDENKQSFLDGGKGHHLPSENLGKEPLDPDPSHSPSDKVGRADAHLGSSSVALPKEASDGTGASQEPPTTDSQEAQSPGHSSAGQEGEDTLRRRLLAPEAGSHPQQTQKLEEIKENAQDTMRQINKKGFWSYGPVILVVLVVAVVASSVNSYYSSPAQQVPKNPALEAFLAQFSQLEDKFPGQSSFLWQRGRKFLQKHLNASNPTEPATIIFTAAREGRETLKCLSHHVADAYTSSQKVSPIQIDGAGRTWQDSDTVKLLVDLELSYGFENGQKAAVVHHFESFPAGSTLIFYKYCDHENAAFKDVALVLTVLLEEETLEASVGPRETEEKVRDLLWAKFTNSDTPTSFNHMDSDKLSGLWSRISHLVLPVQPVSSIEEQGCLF

Row | SMILES | composite z-score [1] | z-score [2] | z-score [3] | z-score [4] | composite z-score [5] | z-score [6] | composite z-score [7] | composite z-score [8] | composite z-score [9] | composite z-score [10] | composite z-score [11] | composite z-score [12] | composite z-score [13] | z-score [14] | composite z-score [15] | composite z-score [16] | composite z-score [17] | composite z-score [18] | composite z-score [19] | composite z-score [20]
1 | COCCOC(=O)N1C(=O)[C@@]2(c3cc(C#CCCO)ccc31)[C@H](c1ccc(OCCO)cc1)N1[C@H](c3ccccc3)[C@H](c3ccccc3)OC(=O)[C@H]1[C@@H]2C(=O)NC[C@H](O)c1ccccc1 | 1.54 | 1.99 (inactive) | 1.98 (inactive) | 5.45 (inactive) | 2.54 | 1.3 (inactive) | -0.116 | 1.6 | 1.07 | -0.0286 | 1.3 | 0.0564 | -0.0641 | -0.6 (inactive) | 1.31 | 1 | 0.776 | 1.41 | 0.923 | 0.701
2 | C=CC[C@@]12N=C(c3ccc(OCCCO)cc3)O[C@@H]1c1ccccc1CN(Cc1ccccc1)C2=O | 1.54 | -0.127 (inactive) | -3.56 (inactive) | 5.67 (inactive) | 2.86 | 1.1 (inactive) | 0.258 | 0.347 | 0.7 | 0.0122 | 1.67 | 0.761 | 0.757 | -0.291 (inactive) | 0.623 | 1.28 | -0.0152 | 0.0791 | 0.191 | 1.01
3 | CC(C)[C@H]1NC(=O)[C@@]23C(=O)N[C@@H](Cc4ccccc4)C2[C@H](C)[C@@]2(C)O[C@H]2C3/C=C/C/C=C\CNC(=O)[C@H](C)NC1=O (stereo not given in full) | -1.24 | 0.782 (inactive) | 0.469 (inactive) | 0.41 (inactive) | -0.62 | -0.823 (inactive) | -0.287 | -0.632 | -0.517 | -0.255 | -0.949 | -0.386 | -0.256 | 0.616 (inactive) | 0.392 | -1.37 | -1.31 | -0.825 | -0.443 | 1.32
4 | O=C1O[C@@H](c2ccccc2)[C@@H](c2ccccc2)N2[C@@H](c3ccc(O)cc3)[C@]3(C(=O)Nc4ccc(C#CC5(O)CCCCCC5)cc43)[C@@H](C(=O)Nc3nc4ccccc4s3)[C@H]12 | 1.54 | 0.775 (inactive) | -0.399 (inactive) | 1.06 (inactive) | 2.56 | 2.03 (inactive) | 0.718 | 1.26 | 1.07 | 0.267 | 0.864 | 0.051 | 0.546 | 0.179 (inactive) | 0.869 | 1.34 | 0.736 | 1.39 | 0.892 | 0.644
